Reference: PubChem BioAssay AID1159580 (chemical genetic matrix, 2015)
Where “and” joins values, the source holds several entries; their conditions need not be identical. Identical values can stand only once. In all, about 5,500 compounds went through this assay and about 2,000 (36%) were called active. About 18% were inconclusive and are not listed. No stated cut-off is given here; in the data, active means normalized growth mostly below about 0.91 (no sharp cut-off); inconclusive means no clear call, values can overlap the other calls; inactive means mostly above about 0.92. Some of the results follow.

Experiment: chemical genetic growth profiling, strain panel (AID 1159580);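 further: tested at 20 µM; growth read once vehicle control cultures reached saturation at 30 °C; 1 = growth at the plate median or of vehicle wells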
Conditions: S. cerevisiae deletion strains, growth OD

Measured: normalized growth

Nc1ccc(S(=O)(=O)Nc2cnc3ccccc3n2)cc1
inactive: locus YAL013W, strain DEP1, stronger effect = lower value 0.994 | locus YAL021C, strain ccr4, stronger effect = lower value 1.01 | locus YAL026C, strain drs2, stronger effect = lower value 1 | locus YAL030W, strain snc1, stronger effect = lower value 1.02 | locus YBL061C, strain skt5, stronger effect = lower value 1 | locus YBR009C, strain hhf1, stronger effect = lower value 0.973 | locus YBR021W, strain FUR4, stronger effect = lower value 0.999 | locus YBR023C, strain chs3, stronger effect = lower value 1.02 | locus YBR171W, strain sec66, stronger effect = lower value 1.02 | locus YBR229C, strain ROT2, stronger effect = lower value 0.957 | locus YBR231C, strain swc5, stronger effect = lower value 1.01 | locus YBR279W, strain paf1, stronger effect = lower value 1.01 | locus YCL011C, strain gbp2, stronger effect = lower value 1.01 | locus YCL016C, strain dcc1, stronger effect = lower value 1 | locus YCL029C, strain bik1, stronger effect = lower value 0.983 | locus YCL061C, strain MRC1, stronger effect = lower value 1.02 | locus YCL069W, strain vba3, stronger effect = lower value 1.02 | locus YCR088W, strain abp1, stronger effect = lower value 1.01 | locus YDL005C, strain med2, stronger effect = lower value 1.02 | locus YDL035C, strain GPR1, stronger effect = lower value 1 | locus YDL040C, strain nat1, stronger effect = lower value 1.01 | locus YDL074C, strain BRE1, stronger effect = lower value 0.977 | locus YDL101C, strain DUN1, stronger effect = lower value 0.989 | locus YDL134C, strain PPH21, stronger effect = lower value 1.01 | locus YDL185W, strain tfp1, stronger effect = lower value 0.974 | locus YDL192W, strain arf1, stronger effect = lower value 0.973 | locus YDR001C, strain nth1, stronger effect = lower value 1.02 | locus YDR069C, strain doa4, stronger effect = lower value 1.03 | locus YDR101C, strain arx1, stronger effect = lower value 1 | locus YDR137W, strain rgp1, stronger effect = lower value 0.993 | locus YDR150W, strain NUM1, stronger effect = lower value 0.991 | locus YDR159W, strain sac3, stronger effect = lower value 0.955 | locus YDR162C, strain NBP2, stronger effect = lower value 0.999 | locus YDR195W, strain ref2 1.01 | locus YDR297W, strain sur2, stronger effect = lower value 1.02 | locus YDR318W, strain mcm21, stronger effect = lower value 0.995 | locus YDR334W, strain swr1, stronger effect = lower value 1.02 | locus YDR335W, strain msn5, stronger effect = lower value 1.01 | locus YDR388W, stronger effect = lower value 0.986 | locus YDR392W, strain spt3, stronger effect = lower value 0.942 | locus YDR502C, strain sam2, stronger effect = lower value 0.978 | locus YEL003W, strain gim4, stronger effect = lower value 1.02 | locus YEL037C, strain rad23, stronger effect = lower value 1.01 | locus YEL061C, strain CIN8 (second series), stronger effect = lower value 1.01 | locus YEL061C, strain CIN8, stronger effect = lower value 0.981 | locus YER015W, strain faa2, stronger effect = lower value 1 | locus YER016W, strain bim1, stronger effect = lower value 0.962 | locus YER110C, stronger effect = lower value 0.981 | locus YER111C, strain swi4, stronger effect = lower value 1.02 | locus YER155C, strain BEM2 (second series), stronger effect = lower value 0.981 | locus YER155C, strain BEM2, stronger effect = lower value 0.996 | locus YER167W, strain BCK2, stronger effect = lower value 0.993 | locus YFR010W, strain ubp6, stronger effect = lower value 1.04 | locus YGL078C, strain dbp3, stronger effect = lower value 0.99 | locus YGL086W, strain mad1, stronger effect = lower value 0.983 | locus YGL167C, strain pmr1, stronger effect = lower value 1.01 | locus YGL173C, strain kem1, stronger effect = lower value 1.01 | locus YGL227W, strain vid30, stronger effect = lower value 1.02 | locus YGL240W, strain doc1, stronger effect = lower value 1.03 | locus YGL248W, strain PDE1, stronger effect = lower value 0.972 | locus YGL253W, strain hxk2, stronger effect = lower value 1.02 | locus YGR135W, strain pre9, stronger effect = lower value 0.992 | locus YGR252W, strain gcn5, stronger effect = lower value 0.988 | locus YHR013C, strain ard1, stronger effect = lower value 1 | locus YHR027C, strain rpn1, stronger effect = lower value 1.01 | locus YHR030C, strain SLT2, stronger effect = lower value 1 and 0.974 | locus YHR079C, strain IRE1 (second series), stronger effect = lower value 0.989 | locus YHR079C, strain IRE1, stronger effect = lower value 0.957 | locus YHR094C, strain hxt1, stronger effect = lower value 0.985 | locus YHR129C, strain ARP1, stronger effect = lower value 0.989 | locus YHR142W, strain chs7, stronger effect = lower value 1.05 | locus YHR200W, strain rpn10, stronger effect = lower value 0.967 | locus YIL066C, strain RNR3, stronger effect = lower value 0.978 | locus YIL073C, strain SPO22, stronger effect = lower value 1.02 | locus YIL125W, strain kgd1, stronger effect = lower value 0.981 | locus YIR030C, strain dcg1, stronger effect = lower value 0.981 | locus YJL092W, strain hpr5, stronger effect = lower value 0.996 | locus YJL095W, strain BCK1 (second series), stronger effect = lower value 1.02 | locus YJL095W, strain BCK1, stronger effect = lower value 0.965 and 0.98 | locus YJL115W, strain asf1, stronger effect = lower value 1.02 | locus YJL129C, strain trk1, stronger effect = lower value 1.01 | locus YJL134W, strain LCB3, stronger effect = lower value 0.993 | locus YJL154C, strain vps35, stronger effect = lower value 1.02 | locus YJL164C, strain tpk1, stronger effect = lower value 0.996 | locus YJL166W, strain qcr8, stronger effect = lower value 1.02 | locus YJL168C, strain set2, stronger effect = lower value 0.976 | locus YJL187C, strain SWE1 (second series), stronger effect = lower value 0.964 | locus YJL187C, strain SWE1, stronger effect = lower value 1.01 | locus YJR043C, strain POL32, stronger effect = lower value 1.02 | locus YJR066W, strain TOR1, stronger effect = lower value 0.918
